Results taken from paper PMC5700166.

How the values were obtained:
Assay in all cases: protein-binding microarray (PBM); PBM: ~300 nM protein, 6 mM HEPES pH 7.8, 80 mM KCl, 0.5 mM EDTA, 0.5 mM EGTA, 6% glycerol, 35 ng/ul poly-dIdC, 1% milk, 1 h, room temperature; Ap Aiptasia and Nv Nematostella (sea anemones) / Co Capsaspora / Aq Amphimedon (sponge) / Dm Drosophila / Hu human; RHD is the Rel homology domain; high values mean tight binding
Conditions in all cases: dsDNA, one strand shown
GST-Ap-NF-kB RHD = molecular target: T1, GST-Ap-NF-kB RHD (Exaiptasia pallida (Aiptasia), UniProt A0A913YAJ5 2-422)
T1 sequence: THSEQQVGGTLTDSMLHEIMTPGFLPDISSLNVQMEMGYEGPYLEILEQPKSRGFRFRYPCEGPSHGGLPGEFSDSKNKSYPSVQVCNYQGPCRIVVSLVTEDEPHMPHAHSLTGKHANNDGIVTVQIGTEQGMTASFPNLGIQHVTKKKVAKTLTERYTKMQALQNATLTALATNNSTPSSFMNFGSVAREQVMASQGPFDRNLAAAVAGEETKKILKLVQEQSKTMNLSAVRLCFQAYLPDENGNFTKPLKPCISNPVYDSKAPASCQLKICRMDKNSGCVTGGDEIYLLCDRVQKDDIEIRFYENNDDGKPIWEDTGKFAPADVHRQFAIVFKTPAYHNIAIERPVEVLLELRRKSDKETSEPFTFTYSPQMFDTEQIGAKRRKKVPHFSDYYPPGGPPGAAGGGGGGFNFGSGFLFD

[1] = molecular target: T2, GST-Nv-NF-kB (Cys allele) (Nematostella vectensis, UniProt E5G601 2-411)
T2 sequence: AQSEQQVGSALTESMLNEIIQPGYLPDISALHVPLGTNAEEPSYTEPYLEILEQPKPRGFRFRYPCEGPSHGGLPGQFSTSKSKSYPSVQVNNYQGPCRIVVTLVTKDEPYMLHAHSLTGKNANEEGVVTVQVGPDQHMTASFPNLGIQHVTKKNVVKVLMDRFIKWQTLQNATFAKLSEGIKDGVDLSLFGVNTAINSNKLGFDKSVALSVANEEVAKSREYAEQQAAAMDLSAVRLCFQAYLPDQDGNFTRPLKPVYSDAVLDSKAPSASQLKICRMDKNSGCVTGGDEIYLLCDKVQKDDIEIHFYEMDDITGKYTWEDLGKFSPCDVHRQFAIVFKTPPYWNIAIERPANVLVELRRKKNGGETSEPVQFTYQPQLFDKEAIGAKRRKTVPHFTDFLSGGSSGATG

GST-Dm-Relish = molecular target: T3, GST-Dm-Relish (Drosophila melanogaster, UniProt Q94527 99-473)
T3 sequence: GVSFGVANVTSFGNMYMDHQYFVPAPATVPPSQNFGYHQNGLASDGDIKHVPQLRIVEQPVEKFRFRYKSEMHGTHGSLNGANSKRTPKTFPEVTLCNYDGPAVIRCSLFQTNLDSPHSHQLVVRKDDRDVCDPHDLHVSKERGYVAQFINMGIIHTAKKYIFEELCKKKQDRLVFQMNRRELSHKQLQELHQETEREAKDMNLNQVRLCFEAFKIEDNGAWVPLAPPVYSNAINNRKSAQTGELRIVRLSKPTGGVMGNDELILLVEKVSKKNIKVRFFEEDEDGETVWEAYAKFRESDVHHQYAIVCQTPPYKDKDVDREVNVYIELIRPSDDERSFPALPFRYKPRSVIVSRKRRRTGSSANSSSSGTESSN

GST-Aq-NF-kB = molecular target: T4, GST-Aq-NF-kB (Amphimedon queenslandica, UniProt A9Y5G7 2-389)
T4 sequence: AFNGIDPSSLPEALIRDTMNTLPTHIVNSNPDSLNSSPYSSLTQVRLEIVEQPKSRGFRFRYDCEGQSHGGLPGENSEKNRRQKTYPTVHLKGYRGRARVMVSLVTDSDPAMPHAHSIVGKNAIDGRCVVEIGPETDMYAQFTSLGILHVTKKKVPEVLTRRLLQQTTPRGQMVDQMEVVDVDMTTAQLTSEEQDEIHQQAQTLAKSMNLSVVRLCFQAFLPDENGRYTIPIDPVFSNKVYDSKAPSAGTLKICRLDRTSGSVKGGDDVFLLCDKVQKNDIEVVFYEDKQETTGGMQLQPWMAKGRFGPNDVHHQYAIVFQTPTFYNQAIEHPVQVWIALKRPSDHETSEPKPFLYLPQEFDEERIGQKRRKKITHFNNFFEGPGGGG

Row | Sequence | binding signal (GST-Ap-NF-kB RHD) | binding signal [1] | binding signal (GST-Dm-Relish) | binding signal (GST-Aq-NF-kB)
1 | CCGATTAACATCAGGGCATACCCTGATGTTAATCGGGTCTTGATTCGCTTGACGCTGCTG | 2.36 z-score | 3.25 z-score | 3.77 z-score | 5.87 z-score
2 | CCGATTAACATCAGGAAAAGCCCTGATGTTAATCGGGTCTTGATTCGCTTGACGCTGCTG | 2.12 z-score | 1.89 z-score | 4.12 z-score | 4.95 z-score
3 | CCGATTAACATCACGGGACATACTGATGTTAATCGGGTCTTGATTCGCTTGACGCTGCTG | 1.83 z-score | 1.3 z-score | 1.8 z-score | 2.17 z-score
4 | CCGATTAACATCAGAAAATTACCTGATGTTAATCGGGTCTTGATTCGCTTGACGCTGCTG | 2.06 z-score | 3.89 z-score | 4.45 z-score | 3.25 z-score
5 | CCGATTAACATCAGGGATCTACCTGATGTTAATCGGGTCTTGATTCGCTTGACGCTGCTG | 3.06 z-score | 2.58 z-score | 7.65 z-score | 4.74 z-score
6 | CCGATTAACATCAGGAATTCACCTGATGTTAATCGGGTCTTGATTCGCTTGACGCTGCTG | 1.52 z-score | 3.06 z-score | 6.05 z-score | 4.83 z-score
7 | CCGATTAACATCACGGGTTTTTCTGATGTTAATCGGGTCTTGATTCGCTTGACGCTGCTG | 3.7 z-score | 3.76 z-score | 5.07 z-score | 4.7 z-score
8 | CCGATTAACATCACGGAATTACCTGATGTTAATCGGGTCTTGATTCGCTTGACGCTGCTG | 1.02 z-score | 1.63 z-score | 3.44 z-score | 3.88 z-score
9 | CCGATTAACATCAGAGAAACCCCTGATGTTAATCGGGTCTTGATTCGCTTGACGCTGCTG | 5.16 z-score | 4.86 z-score | 5.69 z-score | 5.18 z-score
10 | CCGATTAACATCAGGAGTTTACCTGATGTTAATCGGGTCTTGATTCGCTTGACGCTGCTG | 1.12 z-score | 1.18 z-score | 3.24 z-score | 2.87 z-score
11 | CCGATTAACATCAAGGAATTACCTGATGTTAATCGGGTCTTGATTCGCTTGACGCTGCTG | 1.08 z-score | 2.06 z-score | 5.14 z-score | 3.3 z-score
12 | CCGATTAACATCAAGGGCATTCCTGATGTTAATCGGGTCTTGATTCGCTTGACGCTGCTG | 1.84 z-score | 1 z-score | 2.4 z-score | 3.02 z-score
13 | CCGATTAACATCAGGGATTCCAATGATGTTAATCGGGTCTTGATTCGCTTGACGCTGCTG | 1.68 z-score | 1 z-score | 5.16 z-score | 1.78 z-score
14 | CCGATTAACATCAAAATTTCACCTGATGTTAATCGGGTCTTGATTCGCTTGACGCTGCTG | 1.14 z-score | 2.14 z-score | 2.34 z-score | 1.7 z-score
15 | CCGATTAACATCACGGTATTTCCTGATGTTAATCGGGTCTTGATTCGCTTGACGCTGCTG | 1.56 z-score | 1.37 z-score | 3.77 z-score | 4.59 z-score
16 | CCGATTAACATCAGGAAGTCCCATGATGTTAATCGGGTCTTGATTCGCTTGACGCTGCTG | 4.82 z-score | 5.32 z-score | 6.71 z-score | 4.99 z-score

Row | Sequence | binding signal (GST-Ap-NF-kB RHD) | binding signal [1] | binding signal (GST-Dm-Relish) | binding signal (GST-Aq-NF-kB)
17 | CCGATTAACATCAGGACTTTACCTGATGTTAATCGGGTCTTGATTCGCTTGACGCTGCTG | 1.18 z-score | 3.27 z-score | 5.92 z-score | 4.69 z-score
18 | CCGATTAACATCAGGAAAATACCTGATGTTAATCGGGTCTTGATTCGCTTGACGCTGCTG | 1.22 z-score | 2.3 z-score | 4.66 z-score | 4.29 z-score
19 | CCGATTAACATCAAGGGTTTTCCTGATGTTAATCGGGTCTTGATTCGCTTGACGCTGCTG | 3.57 z-score | 3.39 z-score | 4.7 z-score | 5.2 z-score
20 | CCGATTAACATCAAGGTAATTCCTGATGTTAATCGGGTCTTGATTCGCTTGACGCTGCTG | 1.69 z-score | 2.09 z-score | 4.8 z-score | 3.37 z-score
21 | CCGATTAACATCAGGGAGTTCCATGATGTTAATCGGGTCTTGATTCGCTTGACGCTGCTG | 2.73 z-score | 3.31 z-score | 4.43 z-score | 4.38 z-score
22 | CCGATTAACATCATTAGGGTATTTGATGTTAATCGGGTCTTGATTCGCTTGACGCTGCTG | 2.55 z-score | 3.98 z-score | 1.47 z-score | 3.54 z-score
23 | CCGATTAACATCACGGGACTTCCTGATGTTAATCGGGTCTTGATTCGCTTGACGCTGCTG | 5.89 z-score | 6.03 z-score | 7.87 z-score | 6.21 z-score
24 | CCGATTAACATCAGGGGTTTAACTGATGTTAATCGGGTCTTGATTCGCTTGACGCTGCTG | 2.44 z-score | 2.32 z-score | 3.3 z-score | 3.04 z-score
25 | CCGATTAACATCAGGCGAGTCCCTGATGTTAATCGGGTCTTGATTCGCTTGACGCTGCTG | 3.13 z-score | 3.12 z-score | 1.72 z-score | 4.31 z-score
26 | CCGATTAACATCACGGCAATCCCTGATGTTAATCGGGTCTTGATTCGCTTGACGCTGCTG | 1.5 z-score | 1.21 z-score | 2.64 z-score | 2.66 z-score
27 | CCGATTAACATCAGGAATCCCACTGATGTTAATCGGGTCTTGATTCGCTTGACGCTGCTG | 1.73 z-score | 1.37 z-score | 8.1 z-score | 1.75 z-score
28 | CCGATTAACATCAGAGAAGTCCCTGATGTTAATCGGGTCTTGATTCGCTTGACGCTGCTG | 5.7 z-score | 6.22 z-score | 4.44 z-score | 5.93 z-score
29 | CCGATTAACATCAGGGAGAGCCCTGATGTTAATCGGGTCTTGATTCGCTTGACGCTGCTG | 3.06 z-score | 3.59 z-score | 1.82 z-score | 6.26 z-score
30 | CCGATTAACATCAAGGGGGTCCCTGATGTTAATCGGGTCTTGATTCGCTTGACGCTGCTG | 5.89 z-score | 3.29 z-score | 7.16 z-score | 4.47 z-score
31 | CCGATTAACATCAAGGGAAGCCCTGATGTTAATCGGGTCTTGATTCGCTTGACGCTGCTG | 2.12 z-score | 1.83 z-score | 7.5 z-score | 3.99 z-score
